Rows were chosen to be rich in hits. Some 2.9% of all compounds tested hit in one or more screens of this group.
LDHA block: LDHA (human) enzyme inhibition. purified LDHA, NADH/diaphorase-resazurin fluorescence; hits give low values. P00338. activity change, % (values are at about 110 or 230 µM). 480,000 compounds, 0.15% hits; in the data active means activity change below about -30%; inconclusive means mostly about -25% to -30%;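 further: plate controls were DMSO wells for no effect and wells without enzyme for full effect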
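LDH5 2 nM; NADH 0.06 mM, pyruvate 0.2 mM; 200 mM Tris pH 7.4, EDTA, Tween-20; 5 min RT. Detection: diaphorase 0.133 mg/mL + resazurin 37 µM, fluorescence ex540/em590 at 0 and 20 min; normalized to enzyme-free and DMSO wells.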
GLP1R inv ag: GLP-1 receptor (human) inverse agonism | P43220 | 410,000 compounds, 1.6% hits | Potency, µM (top dose mostly 38.3 µM), for the others: at the highest dose activity change, negative = inhibition, hits mostly inhibitors | HEK293 GLP-1R CRE-luciferase, luminescence, 24 h; GLP-1R form is constitutively active; further: potency means the concentration at half of the fitted maximal effect; on the % scale 0 is the no-effect control and ±100 the full control effect; nearly all actives have a fitted effect of over 55% in size
Target sequence (P43220 whole entry, looked up): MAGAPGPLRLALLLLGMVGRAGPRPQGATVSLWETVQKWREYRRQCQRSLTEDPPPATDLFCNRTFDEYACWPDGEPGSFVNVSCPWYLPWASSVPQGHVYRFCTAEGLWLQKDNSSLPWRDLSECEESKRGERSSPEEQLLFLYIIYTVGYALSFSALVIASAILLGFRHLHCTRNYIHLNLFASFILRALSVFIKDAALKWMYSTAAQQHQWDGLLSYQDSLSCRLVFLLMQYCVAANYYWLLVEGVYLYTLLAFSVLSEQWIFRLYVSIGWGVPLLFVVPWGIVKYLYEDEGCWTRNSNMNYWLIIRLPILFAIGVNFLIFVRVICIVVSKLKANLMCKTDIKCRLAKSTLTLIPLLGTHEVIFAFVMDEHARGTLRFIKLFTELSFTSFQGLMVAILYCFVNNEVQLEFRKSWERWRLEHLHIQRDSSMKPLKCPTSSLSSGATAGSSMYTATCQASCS
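Seeding at 200 cells/uL, 12 h culture, 24 hr compound treatment, then luciferase reagent and a luminescence read; cells are HEK293 stably expressing a constitutively active GLP-1R plus cAMP-responsive luciferase.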
HEK293 tox: cytotoxic in the GLP-1 receptor inverse agonist counter-screen; HEK293 cAMP-luciferase reporter cells, luminescence, 24 h; Potency, µM (titrated, usually from 38.3 µM), for inactives: at the top dose activity change, negative = inhibition, hits mostly inhibitors; 410,000 compounds, 0.13% hits; AID 624418;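 further: loss of luciferase light is scored as toxicity; potency means the concentration at half of the fitted maximal effect; on the % scale 0 is the no-effect control and ±100 the full control effect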
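Quantitative HTS format, 1536 wells, 200 cells/uL seeded. Compounds: 23 nL, 24 h, 37 °C. Detection: luciferase reagent, luminescence at 12 min RT; decreased signal taken as cytotoxic.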
GLP-1R agonist: GLP-1 receptor (human) agonism. P43220. HEK293 GLP-1R CRE-luciferase, luminescence, 4-6 h; cells express a hypersensitive GLP-1R form. Potency, µM (series often up to 45.6 µM), for the others: top-dose activation, most hits filed as activators. 380,000 compounds, 0.007% hits; further: potency means the concentration at half of the fitted maximal effect; % of control where 0% means no effect
ClpP mod: qHTS Assay for Activators of ClpP; 340,000 compounds, 1.9% hits; Potency, µM (series often up to 57.5 µM), for inactives: at the highest dose activity change, negative = active; purified B. subtilis ClpP, FRET peptide cleavage, 20 min; active means well fitted falling curve with a large enough effect; inconclusive means small, poorly fitted or top-dose-only effect; inactive means no such curve, though single readings can be large or run the other way; further: potency means the concentration at half of the fitted maximal effect; the source files actives as falling curves though it sought activators and does not explain the sign; nearly all actives have a fitted effect of over 65% in size
Target sequence (P80244 whole entry, looked up): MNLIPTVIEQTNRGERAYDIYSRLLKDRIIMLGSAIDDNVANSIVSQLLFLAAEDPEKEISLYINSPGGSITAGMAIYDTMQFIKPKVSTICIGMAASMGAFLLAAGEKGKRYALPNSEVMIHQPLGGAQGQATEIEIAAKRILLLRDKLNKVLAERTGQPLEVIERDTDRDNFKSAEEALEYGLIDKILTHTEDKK
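ClpP 10 microg/mL final, pH 8 Tris/KCl buffer with BSA, glycerol, Tween-20; compound pinned in; FRET-FV substrate; RT 20 min; Ex320/Em430; ΔFRET vs ADEP 5.8 microM, DMSO, no enzyme.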
p53 reactivator: mutant p53 re-activation in reporter cells; H1299 p53-A138V BP100-luciferase reporter, luminescence, 24 h; Potency, µM (top dose mostly 92.2 µM), for inactives: at the highest dose activity change, positive = activation, most hits filed as activators; 320,000 compounds, 0.063% hits; AID 504706; further: potency means the concentration at half of the fitted maximal effect; % of control where 0% means no effect; nearly all actives have a fitted effect of over 45% in size
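H1299 (p53-null), stable ts p53-A138V + BP100-Luc; 1000 cells/well, Opti-MEM/10% FBS; cpd 4 pt, 1:5; 24 h, 37 deg C, 5% CO2; detection reagent 10 min RT; luminescence.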
The depositor's hits bear a star; i = inactive; ? = inconclusive; . = no result given. Unless noted, the call rests on the fitted dose curve; in most records, active means well fitted curve in the direction sought with a large enough effect; inconclusive means small, poorly fitted or top-dose-only effect, or another doubt; inactive means no such curve, though single readings can be large; an effect the other way counts as inactive or inconclusive.

SMILES	LDHA block	GLP1R inv ag	HEK293 tox	GLP-1R agonist	ClpP mod	p53 reactivator
CCOC(C(=O)OCCC[N+](C)(CC)CC)(c1ccccc1)c1ccccc1	-8.5	1.4%	1.0%	4.6%	-0.9%	-8.5%
CN(CC(=O)Nc1cccc(S(=O)(=O)N2CCOCC2)c1)CC(=O)Nc1ccc(Cl)c(C(F)(F)F)c1	-2.1	?	?	-18.0%	0.8%	-5.0%
O=C1NC(=O)N(c2ccccc2)C(=O)/C1=C/c1ccc2c(c1)Cc1ccccc1-2	.	.	.	.	.	11.4%
COC(=O)c1ccc(Cl)c(NC(=O)CN2CCN(Cc3ccccc3)CC2)c1	1.0	?	-6.7%	-7.6%	-1.0%	5.7%
COc1ccc(-c2c(C)c3cc(OC(=O)N(C)C)ccc3oc2=O)cc1	-32.9*	.	.	.	.	.
O=C(Oc1c(Cl)cc(Cl)c2ccccc12)N1CCCCC1	-3.1	?	81.1%	-1.0%	-5.1%	9.6%
COc1cc2c(cc1OC)CN(c1ccc([N+](=O)[O-])c(C(F)(F)F)c1)CC2	-2.7	7.94µM*	10µM*	-6.5%	-2.1%	-21.1%
O=C(Oc1ccc(Cl)c2ccccc12)N1CCCCC1	-5.1	?	-9.9%	8.5%	28.2µM*	23.6%
CCOP(=O)(OCC)C(NC(=O)c1cccc([N+](=O)[O-])c1)C(Cl)(Cl)Cl (stereo not drawn)	-0.6	8.4%	14.5%	1.0%	31.6µM*	1.5%
Nc1ccc2c(c1)oc1ccccc12	9.0	20.3%	-18.7%	3.2%	12.6µM*	3.4%
Cc1cc(N(CCCl)CCCl)ccc1C=NNC(=O)Cc1cc(=O)oc2cc(O)ccc12	-0.3	-22.6%	242.5%	0.2%	28.2µM*	.
Cc1ccc(Cl)cc1N1CCN(C(=O)c2cn(C)c(=O)c3c2c2ccccc2n3C)CC1	-10.8	1.9%	5.3%	-4.8%	28.2µM*	-0.2%
COC(=O)C1=C(c2ccc(-c3ccccc3)c(F)c2)C[C@@H]2CC[C@H]1N2C(=O)N1CCC(O)CC1	-11.1	12.6µM*	-42.4%	-4.5%	-0.7%	-11.8%
CC1CCC(C(C)C)C(OC(=O)Cn2c(-c3ccccc3)[n+](C)c3ccccc32)C1 (stereo not drawn)	-3.7	?	8.91µM*	-3.4%	-3.0%	-16.6%
Cc1ccccc1-n1c(/C=C/c2ccc(N(C)C)cc2)nc2ccccc2c1=O	1.5	8.91µM*	i	.	1.3%	.
CCCCN1CC(COCc2ccccc2)Oc2cccc(Oc3ccc(C(C)C)cc3)c2S1(=O)=O (stereo not drawn)	-0.6	?	3.2%	-6.5%	-2.7%	.
CCc1ccc(-c2nc(CN3CCCC(C(=O)N4CCN(c5cc(Cl)ccc5C)CC4)C3)c(C)o2)cc1 (stereo not drawn)	-0.5	4.47µM*	?	.	-5.9%	.
O=C(c1cc2cc(F)ccc2[nH]1)N1CCC2(CC1)OCCO2	-6.4	-2.1%	-8.4%	-1.8%	-17.6%	2.1%
O=C(Nc1ccc(Cl)c(Cl)c1)c1ccco1	-2.5	?	9.1%	4.5%	-0.9%	4.8%
CC(=NCC1CCCO1)c1c(O)n(-c2ccccc2C)c(=O)[nH]c1=O (stereo not drawn)	-7.7	-1.3%	3.5%	1.2%	.	-1.8%
CN1CC=C2C(C#N)=C(N)C(C#N)(C#N)C(c3ccncc3)C2C1 (stereo not drawn)	8.6	13.8%	129.4%	0.6%	28.2µM*	-6.2%
CC[C@@H](C(=O)[C@@H](C)[C@@H](O)[C@H](C)CCc1ccc(C)c(O)c1C(=O)O)[C@H]1O[C@](CC)([C@H]2CC[C@](O)(CC)[C@H](C)O2)C[C@@H]1C	-12.2	10µM*	10µM*	-11.2%	-29.2%	.
CCC1C(c2ccccc2)N(C)C(c2ccccc2)CC1(O)c1ccccc1 (stereo not drawn)	3.4	2.51µM*	?	-0.1%	.	-5.3%
CC1=CC2OC3CC4OC(=O)C=CC=CC(=O)OCCC(C)C(O)C(=O)OCC2(CC1)C4(C)C31CO1 (stereo not drawn)	-3.1	-68.4%	-59.0%	-10.7%	-4.8%	.
O=C1NC(=O)C(=Cc2ccc(Sc3ccccc3)o2)C(=O)N1	-24.7	-23.0%	?	0.6%	.	-10.2%
SMILES	LDHA block	GLP1R inv ag	HEK293 tox	GLP-1R agonist	ClpP mod	p53 reactivator
CC(C)c1cccc(C(C)C)c1OC(=O)NC(=O)c1c(F)cccc1F	-0.8	8.91µM*	11.2%	-2.6%	1.9%	-2.7%
O=C1CSC(c2cccc(F)c2F)c2cn[nH]c2N1 (stereo not drawn)	4.9	.	.	.	.	.
CCN(Cc1ccc(Cl)nc1)/C(=C/[N+](=O)[O-])NC	.	.	.	-1.9%	.	.
COC(=O)C1=C(c2ccc(-c3ccccc3)c(F)c2)C[C@@H]2CC[C@H]1N2C(=O)N1CCC(C)CC1	-0.6	?	14.6%	10.0%	-13.5%	-3.2%
Cc1ccc(NC(=O)N(Cc2ccc3c(c2)OCO3)C2CCN(Cc3ccccc3)CC2)cc1Cl	4.7	12.6µM*	-25.0%	.	-1.1%	.
COc1cccc(-c2sc3ccccc3c2-c2ccc(OCCN3CCOCC3)cc2)c1	0.2	?	-5.6%	12.7%	31.6µM*	-6.3%
CC1(C)CC(=O)c2cc(OCC(=O)N3CCN(Cc4ccccc4)CC3)ccc2O1	-1.0	-1.6%	23.3%	4.0%	.	0.3%
CC1CCC(NC(=O)CN2CCN(S(=O)(=O)c3ccc(Br)s3)CC2)CC1 (stereo not drawn)	0.8	10µM*	?	-0.6%	-3.5%	.
Nc1ccc2ccccc2c1	21.5	5.3%	0.5%	0.1%	?	.
Cc1ccc(C2(c3ccc(C)cc3)CC2C(=O)Nc2ccc([N+](=O)[O-])cc2O)cc1 (stereo not drawn)	6.2	3.98µM*	?	-38.7%	1.3%	-35.0%
Cn1nc(-c2ccccc2)nc2c(=O)n(C)c(=O)nc1-2	24.6	.	.	.	0.4%	.
COC(=O)C1=C(c2ccc(C(C)=O)cc2)C[C@@H]2CC[C@H]1N2C(=O)NC1CCCCC1	-3.5	12.2%	2.1%	1.4%	-1.0%	0.8%
COCCCn1c(N)c(C(=O)OCCOC)c2nc3ccccc3nc21	5.6	38.7%	392.2%	17.7%	-1.8%	-0.9%
COc1ccc(CN2C(=O)NC(=O)/C(=C\c3cccc(OC)c3OC)C2=O)cc1	-31.2*	0.7%	15.5%	-0.3%	.	3.8%
O=C(Nc1ccccc1)Oc1ccccc1N1CCOCC1	-7.7	-12.4%	?	0.2%	.	1.3%
COCCCNC(=O)c1c(NC(=O)c2ccco2)n(Cc2ccccc2)c2nc3ccccc3nc12	23.1	93.4%	45.4%	-4.6%	15.8µM*	6.8%

High-throughput results as filed in PubChem BioAssay.
